{
  "source": "PubChem BioAssay",
  "note": "The source made the active and inactive calls.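 Rule for the calls: active = mean duplicate potentiation above the buffer control mean plus 5 SD of buffer wells; inactive = the rest.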",
  "data": [
    {"molecular_target": "Potassium voltage-gated channel subfamily KQT member 2 (Rattus norvegicus) (UniProt O88943)", "sequence (O88943 whole entry, looked up)": "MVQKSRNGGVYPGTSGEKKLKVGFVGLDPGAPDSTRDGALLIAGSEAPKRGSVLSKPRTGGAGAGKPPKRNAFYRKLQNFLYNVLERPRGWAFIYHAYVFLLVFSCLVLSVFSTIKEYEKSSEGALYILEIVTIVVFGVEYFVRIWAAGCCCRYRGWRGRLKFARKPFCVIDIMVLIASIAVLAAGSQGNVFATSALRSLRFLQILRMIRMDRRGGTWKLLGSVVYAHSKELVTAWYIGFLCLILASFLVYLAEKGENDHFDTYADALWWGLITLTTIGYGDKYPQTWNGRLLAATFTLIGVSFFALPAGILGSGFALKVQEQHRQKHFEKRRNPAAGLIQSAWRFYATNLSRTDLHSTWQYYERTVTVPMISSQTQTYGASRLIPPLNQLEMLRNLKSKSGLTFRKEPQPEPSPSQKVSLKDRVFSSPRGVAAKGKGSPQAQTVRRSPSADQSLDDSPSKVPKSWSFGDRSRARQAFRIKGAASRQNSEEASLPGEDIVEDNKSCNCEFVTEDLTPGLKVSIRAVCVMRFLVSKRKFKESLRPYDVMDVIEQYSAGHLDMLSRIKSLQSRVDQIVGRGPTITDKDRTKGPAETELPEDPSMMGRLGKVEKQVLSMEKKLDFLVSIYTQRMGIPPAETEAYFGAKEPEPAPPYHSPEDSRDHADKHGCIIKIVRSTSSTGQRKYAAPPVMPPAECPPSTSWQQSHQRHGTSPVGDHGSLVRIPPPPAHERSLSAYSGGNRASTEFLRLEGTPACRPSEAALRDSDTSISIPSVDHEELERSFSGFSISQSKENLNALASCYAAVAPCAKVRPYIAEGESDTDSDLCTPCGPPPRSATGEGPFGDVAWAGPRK", "assay": "KCNQ2 thallium flux enhancement – KCNQ2-CHO-K1 cells, selectivity assay for KCNQ1 potentiator project (AID 493009);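 note: assay conditions were tuned for KCNQ1 rather than KCNQ2 modulators; signal is max minus min fluorescence divided by baseline after thallium stimulus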", "conditions": "FluxOR thallium flux fluorescence, at 10 µM; stronger effect = higher value, scaled: buffer 0, activator control 100", "values": [
      {"smiles": "CCOC(=O)c1c(NC(=S)NCCc2ccccc2)sc2c1CC(C(C)C)OC2", "note": "(stereo not given)", "potentiation": "146% (active)"},
      {"smiles": "CCOC(=O)c1c(NS(C)(=O)=O)sc2c1CCC(C)C2", "note": "(stereo not given)", "potentiation": "190% (active)"},
      {"smiles": "Clc1ccc(-c2csc(N3CCc4ccccc4C3)n2)cc1", "outcome": "inactive"},
      {"smiles": "CC1CCCC(NC(=S)NC(=O)c2ccccc2Br)C1C", "note": "(stereo not given)", "outcome": "inactive"},
      {"smiles": "CCOc1ccc(N2CC(C(=O)Nc3cc(Cl)ccc3-n3cncn3)CC2=O)cc1", "note": "(stereo not given)", "outcome": "inactive"},
      {"smiles": "COc1cccc2sc(Nc3nnc(-c4ccccc4Cl)o3)nc12", "outcome": "inactive"},
      {"smiles": "N=c1sccn1CC(=O)Nc1cc(Cl)ccc1Oc1ccccc1", "outcome": "inactive"},
      {"smiles": "CC(C)(C)c1cc(-c2csc(Nc3ccccc3)[n+]2Cc2ccc(C(=O)O)cc2)cc(C(C)(C)C)c1O", "potentiation": "198% (active)"},
      {"smiles": "COC(=O)c1cccnc1NC(=S)NC1CCCCC1", "potentiation": "233% (active)"},
      {"smiles": "CC(C)CCn1c(=S)[nH]c2ncccc2c1=O", "outcome": "inactive"},
      {"smiles": "O=[N+]([O-])c1cccc(-c2ccc3nnc(SCc4ccccn4)n3n2)c1", "outcome": "inactive"},
      {"smiles": "COC(=O)c1c(NS(=O)(=O)c2ccc3ccccc3c2)sc2c1CCCC2", "potentiation": "232% (active)"},
      {"smiles": "Cc1noc(C)c1CSc1ncnc2sc(C)c(C)c12", "outcome": "inactive"},
      {"smiles": "COc1ccc(C(=O)Nc2ccnn2C2CCN(Cc3ccncc3)CC2)cc1", "outcome": "inactive"},
      {"smiles": "Cc1cc2ccccn2c1C(=S)NC(=O)c1ccccc1", "potentiation": "370% (active)"},
      {"smiles": "S=c1nc[nH]c2c1cnn2-c1ccccc1", "potentiation": "222% (active)"},
      {"smiles": "Cc1snnc1C(=O)NC(=S)Nc1ccccc1", "potentiation": "270% (active)"},
      {"smiles": "CCOC(=O)C1CCN(C(=O)c2c(C)oc3c2C(=O)c2ccccc2C3=O)CC1", "outcome": "inactive"},
      {"smiles": "COc1ccc(OC)c(NC(=O)C(=O)NNC(=O)C23CC4CC(CC(C4)C2)C3)c1", "potentiation": "463% (active)"},
      {"smiles": "COc1cccc(C=NCC(C)N=Cc2cccc(OC)c2O)c1O", "note": "(stereo not given)", "outcome": "inactive"},
      {"smiles": "Cc1ccc(/C=C/C(=O)c2ccccc(=O)c2O)c(C)c1", "potentiation": "280% (active)"},
      {"smiles": "COc1ccc(Nc2nc(-c3sc(C)nc3C)cs2)c(OC)c1", "outcome": "inactive"},
      {"smiles": "CN(C)CC(CCCCC(CN(C)C)C(=O)c1ccccc1)C(=O)c1ccccc1", "note": "(stereo not given)", "outcome": "inactive"},
      {"smiles": "O=C(CN(Cc1ccccc1Cl)C(=O)c1csnn1)NC1CCCC1", "outcome": "inactive"},
      {"smiles": "CCCCCC/C(C)=C1/SC(=S)NC1=O", "potentiation": "612% (active)"},
      {"smiles": "CSc1ccc(NC(=O)CC(C)=O)cc1", "outcome": "inactive"},
      {"smiles": "S=c1[nH]c(-c2ccccc2)cs1", "potentiation": "464% (active)"},
      {"smiles": "COc1ccc(C(=O)NC(=S)N2CCC(C)CC2)cc1Br", "potentiation": "290% (active)"},
      {"smiles": "CN(C)c1ccc(-c2nn3c(-c4ccccc4Cl)nnc3s2)cc1", "outcome": "inactive"},
      {"smiles": "CNC(=S)Nc1sc2c(c1C(=O)OC)CCC2", "potentiation": "287% (active)"},
      {"smiles": "COc1ccc(CCNC(=O)c2c(C)nc3ccccn23)cc1", "outcome": "inactive"},
      {"smiles": "CCOc1ccc(-c2noc(CCC(=O)NC3CCCC3)n2)cc1OC", "outcome": "inactive"},
      {"smiles": "Cc1ccc(C)c(NC(=S)NC(=O)c2cncc(Br)c2)c1", "outcome": "inactive"},
      {"smiles": "CN(C)CCNc1ncnc2c1sc1nc(N3CCCC3)c3c(c12)CC(C)(C)OC3", "outcome": "inactive"},
      {"smiles": "O=C(c1ccc(Cl)cc1)c1c[nH]c(C(=O)C(Cl)(Cl)Cl)c1", "outcome": "inactive"},
      {"smiles": "FC(F)(F)c1cnc2c(c1)[nH]c(=S)n2-c1ccc(Cl)cc1", "potentiation": "178% (active)"},
      {"smiles": "Oc1ccc(N=Nc2ccc3c(c2)OCCO3)c2cccnc12", "potentiation": "384% (active)"},
      {"smiles": "O=c1c2cccnc2n(-c2ccccc2)n1Cc1ccc(Cl)cc1", "outcome": "inactive"},
      {"smiles": "Oc1c(N=NC(=S)Nc2ccccc2F)c2ccccc2n1Cc1ccccc1Cl", "potentiation": "210% (active)"},
      {"smiles": "Oc1c(Br)cc(Br)cc1C=Nc1ccc2c(c1)OCO2", "outcome": "inactive"}
    ]}
  ]
}
